26 compounds from PubChem BioAssay (Tox21) can be followed below.

“And” between values parts separate entries of the source, which are not always exact repeats. Equal entries are not always repeated. Inconclusive results are not listed. More than one record can exist for a structure, and the calls need not agree. The source made the active and inactive calls. Unless noted, calls follow the shape of the dose curve; as a rule, active = well fitted curve in the direction sought with a large enough effect in the repeat runs; inconclusive = weak or mixed curves; inactive = no such curve, though single readings can be large; an effect the other way counts as inactive or inconclusive.

A short description of assay [1]: qHTS assay to identify small molecule antagonists of the glucocorticoid receptor (GR) signaling pathway - cell viability counter screen (AID 720693). Also: nearly all actives have a fitted effect of over 55% in size.
A short description of assay [2]: qHTS assay for identifying genotoxic compounds that show differential cytotoxicity against isogenic chicken DT40 cell lines with known DNA damage response pathways - wild type cell line (AID 743012). Also: nearly all actives have a fitted effect of over 60% in size. Also: potency is read from the fitted curve at half-maximal effect. Summed up: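 First, wild type DT40 cells were plated at 300 per well and equilibrated about 0.5 h at 37 C/5% CO2. Next, compounds in DMSO were added and exposure lasted 40 h. Finally, CellTiter-Glo was added for 30 min at room temperature and luminescence recorded.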
Background: Quantitative high-throughput screening tests each substance at several concentrations.

The nature of assay [3]: qHTS assay for identifying genotoxic compounds that show differential cytotoxicity against isogenic chicken DT40 cell lines with known DNA damage response pathways - Rev3 mutant cell line (AID 743014). Also: nearly all actives have a fitted effect of over 55% in size. Also: potency is read from the fitted curve at half-maximal effect.
Assay [4] can be described thus: qHTS assay for identifying genotoxic compounds that show differential cytotoxicity against isogenic chicken DT40 cell lines with known DNA damage response pathways - Rad54/Ku70 mutant cell line (AID 743015). Also: nearly all actives have a fitted effect of over 60% in size. Also: potency is read from the fitted curve at half-maximal effect.
Assay [5] in a line: qHTS assay to identify small molecule antagonists of the androgen receptor (AR) signaling pathway - cell viability counter screen (AID 743033; also: nearly all actives have a fitted effect of over 45% in size).
Assay [6] in a line: qHTS assay to identify small molecule antagonists of the androgen receptor (AR) signaling pathway using the MDA cell line - cell viability counter screen (AID 743041; also: nearly all actives have a fitted effect of over 45% in size). A digest of the protocol: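 R1881-driven MDA-kb2 AR-luc cells, 3,000/well, were dosed with library compounds for 16 h; cell health came from CellTiter-Fluor fluorescence in the reporter wells.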
The target of assay [7] is Androgen receptor (Homo sapiens) (UniProt P10275). Briefly: qHTS assay to identify small molecule antagonists of the androgen receptor (AR) signaling pathway (AID 743035; active = well fitted inhibition curve with a large enough effect in the signal ratio in the repeat runs, not every such curve was filed as active; the % refers to the signal ratio). Summed up: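 Beta-lactamase FRET read (2 h RT incubation with LiveBLAzer B/G) following 16 h of compound plus R1881 treatment of AR-UAS-bla HEK293 cells, which had been pre-incubated 4 h at 37C.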
Chain of Androgen receptor (Homo sapiens) (P10275 whole entry, looked up): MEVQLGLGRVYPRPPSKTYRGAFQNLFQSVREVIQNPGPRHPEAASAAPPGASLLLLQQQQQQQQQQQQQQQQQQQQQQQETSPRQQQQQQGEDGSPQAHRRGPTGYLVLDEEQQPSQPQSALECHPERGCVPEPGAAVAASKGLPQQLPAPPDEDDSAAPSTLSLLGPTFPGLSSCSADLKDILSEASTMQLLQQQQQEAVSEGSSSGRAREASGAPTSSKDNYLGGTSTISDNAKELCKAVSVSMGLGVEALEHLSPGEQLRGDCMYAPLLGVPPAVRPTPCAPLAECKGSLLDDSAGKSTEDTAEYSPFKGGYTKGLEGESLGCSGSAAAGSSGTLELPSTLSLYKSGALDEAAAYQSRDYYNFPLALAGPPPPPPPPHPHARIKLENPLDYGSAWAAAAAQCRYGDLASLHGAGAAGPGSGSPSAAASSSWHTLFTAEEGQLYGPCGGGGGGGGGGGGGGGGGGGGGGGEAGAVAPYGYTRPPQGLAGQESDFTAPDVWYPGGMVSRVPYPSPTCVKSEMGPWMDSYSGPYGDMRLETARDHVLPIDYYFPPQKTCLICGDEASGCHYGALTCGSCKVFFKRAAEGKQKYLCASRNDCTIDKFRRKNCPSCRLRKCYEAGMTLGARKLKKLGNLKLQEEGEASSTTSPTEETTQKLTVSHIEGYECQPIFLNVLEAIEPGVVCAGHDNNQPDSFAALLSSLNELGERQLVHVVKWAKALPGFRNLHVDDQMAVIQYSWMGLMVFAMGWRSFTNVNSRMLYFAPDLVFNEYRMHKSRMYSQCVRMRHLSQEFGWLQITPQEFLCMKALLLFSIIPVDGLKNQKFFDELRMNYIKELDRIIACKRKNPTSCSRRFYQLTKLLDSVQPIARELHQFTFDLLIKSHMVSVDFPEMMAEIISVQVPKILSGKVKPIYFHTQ
For assay [8] the target is unchanged. As to the kind of experiment: qHTS assay to identify small molecule agonists of the androgen receptor (AR) signaling pathway (AID 743036; active = well fitted activation curve with a large enough effect in the signal ratio in the repeat runs, with a control signal flat, not every such curve was filed as active; the % refers to the signal ratio). Summed up: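 Reporter line: GeneBLAzer AR-UAS-bla-GripTite (HEK293). Steps: plate cells, 4 h rest, add compounds, 16 h at 37C, add LiveBLAzer B/G substrate, 2 h at RT, read fluorescence.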
Assay [9] shares this target. Briefly: qHTS assay to identify small molecule agonists of the androgen receptor (AR) signaling pathway using the MDA cell line (AID 743040; also: nearly all actives have a fitted effect of over 20% in size). Summed up: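 After a 5 h incubation at 37C and 0% CO2, MDA-kb2 reporter cells were dosed with compounds in DMSO and kept 16 h under the same conditions. Luciferase activity was then read as luminescence with ONE-Glo.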
For assay [10] the target is unchanged. Briefly: qHTS assay to identify small molecule antagonists of the androgen receptor (AR) signaling pathway using the MDA cell line (AID 743042; also: nearly all actives have a fitted effect of over 55% in size). A digest of the protocol: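 Antagonist mode: compounds plus R1881 agonist added to MDA-kb2 AR-luc cells, incubated 16 h at 37C. Luciferase reporter luminescence quantified, with multiplexed CellTiter-Fluor readout for cell viability.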

For the compound `CC(=O)OCC(=O)[C@@]1(O)CCC2C3CCC4=CC(=O)CC[C@]4(C)C3[C@@H](O)C[C@@]21C` (some centres not stated), the outcome in [1] was inactive. Further, the Potency entry in assay [2], in assay [3], in assay [4], in [5] and in assay [6] was “inactive” throughout.

`CCSC(=O)N(CC(C)C)CC(C)C`: the call in assay [1], in [7] and in [8] was inactive. For the same compound, the Potency entry in assay [2], in assay [3], in assay [4], in [5], in [9] and in [6] was “inactive” throughout. The Potency entry in [10] was “inactive”.

As for `Nc1ccccc1S(=O)(=O)O`, the result in assay [1] was inactive. Besides, the Potency result in [2], in assay [3], in [4], in assay [5] and in assay [6] was “inactive” in each case.

As to `O=C(O)CCCc1ccccc1`, the call in assay [1] was inactive. Also, the Potency entry in [2], in assay [3], in assay [4], in [5] and in assay [6] was “inactive” in each case.

As for `Cc1cccc(C)c1NC(=O)C(C)N` (configuration not stated), the compound was classed as inactive in [1]. The Potency entry in [2], in [3], in assay [4], in assay [5] and in assay [6] was “inactive” each time.

As to `CCCCCOC(=O)CCCCC`, the compound was classed as inactive in assay [1]. Further, the Potency entry in [2], in assay [3], in assay [4], in assay [5] and in assay [6] was “inactive” each time.

`O=C(O)COc1nn(Cc2ccccc2)c2ccccc12`: the compound was classed as inactive in [1] and in assay [7]. The Potency entry in assay [2], in [3], in assay [4], in assay [5], in assay [9] and in assay [6] was “inactive” each time. For the same compound, the Potency result in [10] was “inactive”.

Turning to `O=c1n(CCO)c(=O)n(CCO)c(=O)n1CCO`, the compound was classed as inactive in assay [1]. For the same compound, the Potency result in assay [2], in assay [4], in [5] and in [6] was “inactive” each time. Further, the Potency result in [3] is “inactive and 61.1 µM (active)”.

Turning to `CCCCNC(=O)NCCCC`, the compound was called inactive in [1] and in [7]. For the same compound, the Potency entry in assay [2], in assay [3], in assay [4], in assay [5], in assay [9] and in assay [6] was “inactive” each time. Moreover, the Potency entry in assay [10] is “inactive”.

In the case of `CC(C)NCC(O)c1ccc(NS(C)(=O)=O)cc1` (configuration not stated), the result in assay [1] was inactive. Besides, the Potency entry in assay [2], in assay [3], in assay [4], in assay [5] and in assay [6] was “inactive” in each case.

Regarding `C=CCS(=O)(=O)O`, the compound was classed as inactive in assay [1]. The Potency result in [2], in assay [3], in assay [4], in assay [5] and in assay [6] was “inactive” throughout.

Consider `CC1(C)C(O)C(C)(C)C1O` (configuration not stated), for which the result in assay [1] and in assay [7] was inactive. Besides, the Potency entry in assay [2], in assay [3], in assay [4], in assay [5], in [9] and in assay [6] was “inactive” in each case. In addition, the Potency result in assay [10] was “inactive”.

For `CC(=O)OCC(CCn1cnc2cnc(N)nc21)COC(C)=O`, the result in assay [1], in [7] and in [8] was inactive. Besides, the Potency result in assay [2], in assay [3], in assay [4], in assay [5], in assay [9] and in assay [6] was “inactive” each time. Moreover, in [10], the Potency result was “inactive”.

Consider `CCC(C)C1CCCCC1=O` (configuration not stated), for which the compound was called inactive in assay [1]. Moreover, the Potency result in assay [2], in assay [3], in assay [4], in assay [5] and in [6] was “inactive” each time.

As to `CC(C)(O)C(=O)c1ccccc1`, the call in [1], in [7] and in [8] was inactive. The Potency result in [2], in [3], in [4], in assay [5], in assay [9] and in [6] was “inactive” each time. Moreover, the Potency entry in [10] is “inactive”.

With `Nc1c[n+](N2CCOCC2)no1`, the compound was called inactive in assay [1]. Also, the Potency result in [2], in assay [3], in assay [4], in assay [5] and in assay [6] was “inactive” in each case.

Regarding `CN(C)CCCNCCCN(C)C`, the result in assay [1] was inactive. The Potency result in [2], in assay [3], in [4], in [5] and in assay [6] was “inactive” throughout.

On to `CCCCOCCOCCOCCCC`, for which the compound was classed as inactive in [1]. Further, the Potency result in assay [2], in assay [3], in assay [4], in [5] and in assay [6] was “inactive” in each case.

As to `O=C(O)c1ccccc1OP(=O)(O)O`, the compound was called inactive in assay [1]. Also, the Potency entry in assay [2], in assay [3], in assay [4], in assay [5] and in assay [6] was “inactive” each time.

`COc1ccccc1OCC(O)CN1CCN(CC(=O)Nc2c(C)cccc2C)CC1` (configuration not stated): in assay [1], the call was inactive. For the same compound, the Potency result in [2], in assay [3], in [4], in [5] and in [6] was “inactive” each time.

For `FC(F)OC(Cl)C(F)(F)F` (configuration not stated), in assay [1], the call was inactive. In addition, the Potency result in assay [2], in assay [3], in [4], in assay [5] and in assay [6] was “inactive” each time.

`ClC(Cl)(Br)Br`: the compound was called inactive in assay [1], in assay [7] and in assay [8]. For the same compound, the Potency entry in [2], in assay [3], in assay [4], in assay [5], in assay [9] and in assay [6] was “inactive” in each case. The Potency result in [10] is “inactive”.

With `NC(=O)COCCN1CCN(C(c2ccccc2)c2ccc(Cl)cc2)CC1` (configuration not stated), the result in [1] and in assay [7] was inactive. Further, the values for the Potency in assay [2], in assay [3] and in assay [4] were 33.5 µM (active), 8.41 µM (active) and 26.6 µM (active), respectively. In addition, the Potency result in assay [5], in assay [9], in [6] and in assay [10] was “inactive” throughout.

For `C/C=C(\C)C#N`, the outcome in assay [1] was inactive. In addition, the Potency result in [2], in assay [3], in [4], in [5] and in assay [6] was “inactive” throughout.

For the compound `CC1(C)CO[C@@H](CC(=O)O)CN1`, in assay [1], the call was inactive. Further, the Potency entry in [2], in assay [3], in assay [4], in [5] and in assay [6] was “inactive” each time.

On to `N=C(N)c1ccc2cc(OC(=O)c3ccc(N=C(N)N)cc3)ccc2c1`, for which the call in assay [1] and in assay [8] was inactive. The Potency entry in assay [2], in assay [3], in [4], in assay [5], in [9] and in assay [6] was “inactive” throughout. For the same compound, the Potency entry in assay [10] is “inactive”.
